In the supplement of paper PMC8728848:
The entries come from a sample that favours the strongest signals as a whole.

What was measured:
Test in all cases: glycan array binding signal (z-score within array); higher = stronger binding
Conditions in all cases: glycan notation: IUPAC condensed, linker removed
[1] = biological target: Gal(b1-4)GlcNAc(b1-3)Gal(b1-4)GlcNAc(b1-3)Gal(b1-4)GlcNAc(b1-3)Gal(b1-4)GlcNAc(b1-3)Gal(b1-4)GlcNAc(b1-2)Man(a1-3)[Gal(b1-4)GlcNAc(b1-3)Gal(b1-4)GlcNAc(b1-3)Gal(b1-4)GlcNAc(b1-3)Gal(b1-4)GlcNAc(b1-3)Gal(b1-4)GlcNAc(b1-2)Man(a1-6)]Man(b1-4)GlcNAc(b1-4)[Fuc(a1-6)]GlcNAc
In short: (§1)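 Negative Z-scores can be read as non-binding. The Z-score is calculated within each array and then averaged across arrays of one protein sequence at different concentrations or buffers and across linkers. Arrays, 3228 in all, were curated from the Consortium for Functional Glycomics database and kept only where the protein sequence was available.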

[2] = biological target: Gal(b1-4)GlcNAc(b1-3)[GlcNAc(b1-6)]Gal(b1-4)GlcNAc
In short: as §1

[3] = biological target: Gal(b1-4)GlcNAc(b1-6)GalNAc
In short: as §1

GalNAc(b1-3)Gal = biological target: GalNAc(b1-3)Gal
In short: as §1

GalNAc(b1-6)GalNAc = biological target: GalNAc(b1-6)GalNAc
In short: as §1

Glc(a1-6)Glc(a1-6)Glc = biological target: Glc(a1-6)Glc(a1-6)Glc
In short: as §1

[4] = biological target: GlcNAc(a1-4)Gal(b1-4)GalNAc
In short: as §1

[5] = biological target: GlcNAc(b1-3)Gal(b1-4)GlcNAc(b1-2)Man(a1-3)[GlcNAc(b1-3)Gal(b1-4)GlcNAc(b1-2)Man(a1-6)]Man(b1-4)GlcNAc(b1-4)GlcNAc
In short: as §1

[6] = biological target: GlcNAc(b1-4)Gal(b1-4)GlcNAc
In short: as §1

[7] = biological target: GlcNAc(b1-4)GlcNAc(b1-4)GlcNAc
In short: as §1

Kdn(a2-3)Gal(b1-4)GlcNAc = biological target: Kdn(a2-3)Gal(b1-4)GlcNAc
In short: as §1

[8] = biological target: Man(a1-3)[Man(a1-6)]Man(a1-6)[Man(a1-3)]Man
In short: as §1

[9] = biological target: Neu5Ac(a2-3)Gal(b1-3)GalNAc(b1-3)Gal(a1-4)Gal(b1-4)Glc
In short: as §1

[10] = biological target: Neu5Ac(a2-3)Gal(b1-3)GlcNAc6S
In short: as §1

[11] = biological target: Neu5Ac(a2-3)Gal(b1-3)[Neu5Ac(a2-6)]GalNAc
In short: as §1

[12] = biological target: Neu5Ac(a2-3)Gal(b1-4)GlcNAc(b1-2)Man(a1-3)[GlcNAc(b1-4)][Neu5Ac(a2-3)Gal(b1-4)GlcNAc(b1-2)Man(a1-6)]Man(b1-4)GlcNAc(b1-4)GlcNAc
In short: as §1

[13] = biological target: Neu5Ac(a2-3)Gal(b1-4)GlcNAc(b1-3)Gal(b1-4)GlcNAc
In short: as §1

[14] = biological target: Neu5Ac(a2-3)Gal(b1-4)GlcNAc(b1-6)[Gal(b1-3)]GalNAc
In short: as §1

[15] = biological target: Neu5Ac(a2-3)Gal(b1-4)GlcNAc(b1-6)[Neu5Ac(a2-3)Gal(b1-3)]GalNAc
In short: as §1

[16] = biological target: Neu5Ac(a2-3)[GalNAc(b1-4)]Gal(b1-4)Glc
In short: as §1

[17] = biological target: Neu5Ac(a2-3)[Neu5Ac(a2-6)]GalNAc
In short: as §1

[18] = biological target: Neu5Ac(a2-6)Gal(b1-4)GlcNAc(b1-2)[Neu5Ac(a2-6)Gal(b1-4)GlcNAc(b1-4)]Man(a1-3)[GlcNAc(b1-4)][Neu5Ac(a2-6)Gal(b1-4)GlcNAc(b1-4)Man(a1-6)]Man(b1-4)GlcNAc(b1-4)GlcNAc
In short: as §1

[19] = biological target: Neu5Ac(a2-6)Gal(b1-4)GlcNAc(b1-6)GalNAc
In short: as §1

[20] = biological target: Neu5Gc(a2-8)Neu5Ac(a2-3)Gal(b1-4)GlcNAc
In short: as §1

B1: PLU (Photorhabdus luminiscence) (protein)
chain: HHHHHHENLYFQSSIVFASIDPRSNPLQTSSQNYVDIPGLKLDVSKYSNSPCLTALITLNIPTPYASGNNFPGGNFAIVTDQGEQLAYGGFTYSSKIPENSGRMPFTLVARYSLASNVSTIKAQWSNIRGSTVHIDSYASISAVIQCNQLV
glycan array binding signal (z-score) [1]: -0.211 | glycan array binding signal (z-score) [2]: -0.329 | glycan array binding signal (z-score) [3]: -0.243 | glycan array binding signal (z-score) (GalNAc(b1-3)Gal): -0.24 | glycan array binding signal (z-score) (GalNAc(b1-6)GalNAc): -0.216 | glycan array binding signal (z-score) (Glc(a1-6)Glc(a1-6)Glc): -0.299 | glycan array binding signal (z-score) [4]: -0.301 | glycan array binding signal (z-score) [5]: -0.212 | glycan array binding signal (z-score) [6]: -0.134 | glycan array binding signal (z-score) [7]: -0.336 | glycan array binding signal (z-score) (Kdn(a2-3)Gal(b1-4)GlcNAc): -0.224 | glycan array binding signal (z-score) [8]: -0.093 | glycan array binding signal (z-score) [9]: -0.254 | glycan array binding signal (z-score) [10]: -0.277 | glycan array binding signal (z-score) [11]: -0.203 | glycan array binding signal (z-score) [12]: -0.251 | glycan array binding signal (z-score) [13]: -0.256 | glycan array binding signal (z-score) [14]: -0.144 | glycan array binding signal (z-score) [15]: -0.34 | glycan array binding signal (z-score) [16]: -0.324 | glycan array binding signal (z-score) [17]: -0.281 | glycan array binding signal (z-score) [18]: -0.267 | glycan array binding signal (z-score) [19]: -0.292 | glycan array binding signal (z-score) [20]: -0.285
